Results: PubChem BioAssay
Several values for one entry are separate records, joined by “and”; a condition that tells them apart may be missing. Equal values may be shown once. Activity calls are given as the source filed them. Unless noted, no rule for the calls is given here.

Experiments:
[1] = circadian clock period modulators, cell-based, LOPAC library, luminescence reporter (AID 2774); conditions: circadian reporter cells, at 7 µM, actives lie on both sides;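 also: values are relative to mean of DMSO wells on each plate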
[2] = system: Hepatitis C virus NS3 helicase; test: HCV NS3 helicase inhibitors, primary screen, biochemical, fluorescence polarization, LOPAC1280 library (AID 687035; in the data active = inhibition above about 37%); conditions: Purified HCV NS3 helicase, Cy5-dT15 ssDNA binding fluorescence polarization; stronger effect = higher value; concentration not given here
[3] = Cy5 fluorescence quenching or enhancement artefacts, artefact control for HCV NS3 helicase inhibitor project, biochemical, LOPAC1280 (AID 687037); conditions: Cy5-DNA-NS3h complex fluorescence interference counterscreen
[4] = system: Aerobactin synthetase IucA (Klebsiella pneumoniae, hypervirulent); test: IucA enzyme inhibition, biochemical, LOPAC library, absorbance readout (AID 1346212); conditions: IucA enzyme assay, absorbance (OD) readout; stronger effect = lower value;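 tested at 8 µM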;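 also: 100% = no compound wells and 0% = no enzyme wells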
[5] = sensitizers of A549 cells to miR-34 induction, primary screen, imaging, A549 dox-inducible miR-34, nuclei and caspase counts (AID 1347080;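 active = compounds whose cell count with miR-34 switched on is under 0.7 times the count with it off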); conditions: A549 miR-34 inducible, Hoechst nuclei count, 48 h
[6] = phospholipid biosynthesis inhibitors in animal cells, primary screen, cell-based, LOPAC library, screen 4 (AID 1347384); conditions: phospholipid biosynthesis inhibition screen, at 10 µM
[7] = viability rescue of complex I mutant cybrids, primary screen, cell-based, galactose medium, ATP luminescence (AID 1645843;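 active = z-score of at least 1.8 in each of two replicates, scored against plate mean and spread of sample wells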;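 also: positive z means more ATP and so rescue of galactose-driven cybrid death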); conditions: complex I mutant cybrid cells, 72 h, stronger effect = higher value
[8] = measured here: relative caspase fold change +Dox/-Dox
[9] = measured here: total cells with miR-34 induction, stronger effect = lower value
[10] = measured here: total cells without miR-34 induction

Row | SMILES | period change [1] | inhibition [2] | fluorescence ratio (interference) [3] | remaining activity [4] | fold change ([5]; stronger effect = lower value) | fold change [5, 8] | cell count [5, 9] | cell count [5, 10] | outcome [6] | z-score [7]
1 | Cc1sc2ccccc2c1CC1=NCCN1 | 0.055 h (inactive) | -3% (inactive) | 0.9 (inactive) | 99.1% (inactive) | 1.03 (inactive) | 1.95 | 9870 | 9550 | inactive | -0.09 (inactive)
2 | NC1CCc2cc(O)c(O)cc2C1 (stereo not given) | 0.115 h (inactive) | -1% (inactive) | 1 (inactive) | 106% (inactive) | 0.979 (inactive) and 0.806 (inactive) | 1.51 and 1.21 | 9700 and 3720 | 9900 and 4610 | inactive | -0.895 (inactive)
3 | CN(N=O)c1ccc(O)c(O)c1 | -0.025 h (inactive) | 27% (inactive) | 0.9 (inactive) | 85.2% (inactive) | 1.13 (inactive) | 0.905 | 9750 | 8640 | inactive | 0.2 (inactive)
4 | O=C1C=CC(=O)C=C1 | -0.065 h (inactive) | 0% (inactive) | 1 (inactive) | 109% (inactive) | 1.02 (inactive) | 1.65 | 9760 | 9540 | inactive | 0.205 (inactive)
5 | C[N+](C)(C)CC#CCOC(=O)Nc1cccc(Cl)c1 | 0.045 h (inactive) | -2% (inactive) | 1 (inactive) | 123% (inactive) | 0.993 (inactive) | 1.89 | 10400 | 10500 | inactive | -0.395 (inactive)
6 | CC(C)NP(=O)(NC(C)C)OP(=O)(NC(C)C)NC(C)C | 0.055 h (inactive) | -5% (inactive) | 1 (inactive) | 90.6% (inactive) | 0.945 (inactive) | 1.32 | 9680 | 10200 | inactive | 0.25 (inactive)
7 | Clc1ccc(N2CC3CCC(C2)N3)nn1 | -0.11 h (inactive) | -5% (inactive) | 1 (inactive) | 90.4% (inactive) | 1 (inactive) | 1.13 | 10400 | 10400 | inactive | -0.28 (inactive)
8 | CNc1ccc2oc(C[C@H]3O[C@@]4(CC[C@H]3C)O[C@H]([C@H](C)C(=O)c3ccc[nH]3)[C@H](C)C[C@H]4C)nc2c1C(=O)O | -0.125 h (inactive) | 1% (inactive) | 1 (inactive) | 119% (inactive) | 0.828 (inactive) | 1.6 | 428 | 516 | inactive | -1.52 (inactive)
9 | Clc1cnc(Oc2ccc(Oc3ncc(Cl)cc3Cl)cc2)c(Cl)c1 | 0 h (inactive) | -3% (inactive) | 1 (inactive) | 94.8% (inactive) | 0.984 (inactive) | 1.88 | 9890 | 10000 | inactive | 1.21 (inactive)
10 | CCS(=O)(=O)Nc1cccc(C(=C2CCCCC2)c2cnc[nH]2)c1 | 0.07 h (inactive) | 0% (inactive) | 1 (inactive) | 108% (inactive) | 1.11 (inactive) | 1.94 | 8610 | 7740 | inactive | -0.125 (inactive)
11 | NCCCP(=O)(O)O | 0.005 h (inactive) | -1% (inactive) | 1 (inactive) | 111% (inactive) | 0.943 (inactive) | 2.14 | 9360 | 9930 | inactive | 0.285 (inactive)
12 | CNCCc1ccc(O)c(O)c1 | 0 h (inactive) | -2% (inactive) | 1 (inactive) | 115% (inactive) | 1.01 (inactive) | 1.35 | 9960 | 9850 | inactive | -0.945 (inactive)
13 | O=C(O)[C@@H]1CCN1 | 0.09 h (inactive) | -5% (inactive) | 0.9 (inactive) | 122% (inactive) | 1.03 (inactive) | 1.27 | 10700 | 10400 | inactive | 0.2 (inactive)
14 | COc1ccc2[nH]c3c(c2c1)CCNC3 | -0.105 h (inactive) | 1% (inactive) | 0.9 (inactive) | 108% (inactive) | 1.02 (inactive) | 0.898 | 10400 | 10200 | inactive | 0.28 (inactive)
15 | CCCN1CCc2cccc3c2[C@H]1Cc1ccc(O)c(O)c1-3 | 0.32 h (inactive) | -3% (inactive) | 1 (inactive) | 109% (inactive) | 1.06 (inactive) | 0.965 | 7250 | 6850 | inactive | -1.03 (inactive)
16 | Nc1ccc(CCN2CCN(c3cccc(C(F)(F)F)c3)CC2)cc1 | 0.14 h (inactive) | -3% (inactive) | 0.9 (inactive) | 102% (inactive) | 0.992 (inactive) | 0.858 | 8520 | 8580 | inactive | -0.665 (inactive)
